The record followed here is PubChem BioAssay.

Molecules are shown by their SMILES. Results filed as inconclusive are left out. Activity calls are given as the source filed them.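 How the source made its calls, unless noted: active means normalized viability below 100% at a tested concentration; inactive means the rest.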

Assay [1] is described as follows: viability loss in pontine glioma line – cell-based, SU-DIPG-XIII, MIPE4.0, CellTiter-Glo, qHTS, dose response (AID 1347061; cut-off not given, nearly all actives have AC50 up to about 37 µM;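 further: cells exposed to compound for 48 hours before readout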). As to conditions: CellTiter-Glo ATP luminescence. In general terms: ATP-based viability assays read luminescence as a measure of living cells.
A short description of assay [2]: viability loss in pontine glioma line – cell-based, JHH-DIPG-1, MIPE4.0, CellTiter-Glo, qHTS, dose response (AID 1347062; cut-off not given, nearly all actives have AC50 up to about 27 µM). As to conditions: JHH-DIPG-1 viability, CellTiter-Glo ATP luminescence.
The nature of assay [3]: growth inhibition of DIPG cells – cell-based, MIPE4.0 library, CellTiter-Glo luminescence, qHTS (AID 1347066; cut-off not given, nearly all actives have AC50 up to about 30 µM;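 further: cells exposed to compound for 48 hours before readout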). Particulars: SU-DIPG-VI viability, CellTiter-Glo ATP luminescence.
A short description of assay [4]: MELAS cybrid and Rieske KO viability enhancers – cell-based, MELAS cybrids, Rieske KO mouse fibroblasts, CellTiter-Glo, primary screen (AID 1508586;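 active means mean z-score across replicates of 1.96 or higher in either the MELAS or the Rieske mutant cell line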;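 further: z relative to plate mean and SD of compound and empty wells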). Particulars: low glucose.
A short description of assay [5]: viability loss in pontine glioma line – cell-based, SU-DIPG-IV, MIPE4.0, CellTiter-Glo, qHTS, dose response (AID 1347063; cut-off not given, nearly all actives have AC50 up to about 30 µM;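 further: compound exposure lasted 48 hours before the viability readout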). Particulars: CellTiter-Glo ATP luminescence.
Assay [6] can be described thus: viability loss in pontine glioma line – cell-based, SU-DIPG-XXV, MIPE5.0, CellTiter-Glo, qHTS, dose response (AID 1347065; cut-off not given, nearly all actives have AC50 up to about 26 µM;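 further: cells exposed to compound for 48 hours before ATP readout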). As to conditions: CellTiter-Glo ATP luminescence.
Assay [7] in a line: JHH-DIPG-1 glioma cell viability, MIPE5.0 library, CellTiter-Glo luminescence, qHTS (AID 1347067; cut-off not given, nearly all actives have AC50 up to about 26 µM;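 further: cells exposed to compound for 48 hours before readout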). As to conditions: JHH-DIPG-1 glioma viability, CellTiter-Glo ATP luminescence.
The nature of assay [8]: viability loss in pontine glioma line – cell-based, SU-DIPG-XIII, MIPE5.0, CellTiter-Glo, qHTS, dose response (AID 1347064; cut-off not given, nearly all actives have AC50 up to about 23 µM). Particulars: CellTiter-Glo ATP luminescence.
The nature of assay [9]: growth inhibition of DIPG cells – cell-based, MIPE5.0 library, qHTS (AID 1347068; cut-off not given, nearly all actives have IC50 up to about 30 µM). Particulars: SU-DIPG-XXV viability.
Assay [10] is described as follows: viability loss with induced miR-34 in A549 – imaging, A549 dox-inducible miR-34, nuclei and caspase counts, primary screen (AID 1347080;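 active means compounds whose cell count with miR-34 switched on is under 0.7 times the count with it off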). Particulars: A549 miR-34 inducible, Hoechst nuclei count, 48 h.
Assay [11] in a line: compounds altering HSF1 focus formation in cells – imaging, Selleck Cancer Library (AID 1347162; in the data active means plate-normalised HSF1 focus index below about 0.46). As to conditions: human cells, HSF1 nuclear foci imaging, at 10 µM; SSMD: measured here: HSF1 foci SSMD mean; cell count: measured here: cell number; plate-normalised HSF1 focus index: stronger effect = lower value.
Assay [12] in a line: drug combination growth inhibition, ovarian cancer – cell-based, oncology-focused library, rucaparib conditional, profiling panel (AID 1508598). Particulars: patient-derived ovarian cancer cells, CellTiter-Glo viability, 144 h, stronger effect = lower value.
Where [13] appears, read: MELAS cybrid survival, CellTiter-Glo 48 h, stronger effect = higher value.
[14] abbreviates: Rieske KO mouse fibroblast survival, CellTiter-Glo 72 h.

Turning to `CN(C)c1cc(NC(=O)CNC(C)(C)C)c(O)c2c1C[C@H]1C[C@H]3[C@H](N(C)C)C(=O)C(C(N)=O)=C(O)[C@@]3(O)C(=O)C1=C2O`, the call in [1], in assay [2] and in assay [3] was inactive. For the same compound, the z-score in assay [4] (setting [13]) is 0.577 (inactive); in [4] (setting [14]), 0.0397.

On to `C/C=C(/C)C(=O)O[C@H]1C(C)=C[C@]23C(=O)[C@@H](C=C(CO)[C@@H](O)[C@]12O)[C@H]1[C@@H](C[C@H]3C)C1(C)C`, for which, in [1], the compound was called inactive. In assay [3], the half-maximal activity concentration (AC50) was 20.9 µM (active).

For the compound `COc1cc2ncnc(Nc3cc(Br)c(O)c(Br)c3)c2cc1OC`, the outcome in assay [1] and in assay [3] was inactive. Besides, the AC50 in assay [5] was 2.35 µM (active).

On to `CC(O)(C#Cc1ccc2c(c1)N(c1nc(N)ncc1Cl)CC2)c1nccs1` (stereo not drawn), for which the AC50 in assay [1] was 16.6 µM (active); in assay [5], 16.6 µM (active); in [6], 13.2 µM (active); in assay [7], 18.6 µM (active). In addition, in assay [3], the compound was classed as inactive.

Take `CC(C)OC(=O)C1=CN(C(=O)c2ccc(F)c(F)c2)CC(C)(C)c2c1[nH]c1ccccc21`: the compound was called inactive in assay [1], in assay [8], in assay [6], in assay [3], in assay [7] and in [9]. In addition, the AC50 in assay [5] was 26.4 µM (active). The fold change in [10] (stronger effect = lower value, cell number ratio, induced over uninduced) was 0.997 (inactive); in [10] (measured here: relative caspase fold change +Dox/-Dox), 0.501. In addition, the cell count in [10] (measured here: total cells with miR-34 induction, stronger effect = lower value) worked out at 7570; in assay [10] (measured here: total cells without miR-34 induction), 7590; in assay [11], 7100. This compound also had an SSMD in [11] of 3.1. In addition, the plate-normalised HSF1 focus index in assay [11] was 1.17 (inactive). For the same compound, the z-score in [4] (setting [13]) was -0.00254 (inactive); in assay [4] (setting [14]), 0.0698. For the same compound, the viability in assay [12] (at 0.000305 µM, OCI-C5x cells, with rucaparib 10 µM, 100% = cells with rucaparib alone) is 123% (inactive); in assay [12] (at 0.000305 µM, OCI-C5x cells, without rucaparib) it was 126% (inactive); in assay [12] (at 0.000305 µM, OCI-P5x cells, with rucaparib 20 µM, 100% = cells with rucaparib alone), 115% (inactive); in assay [12] (at 0.000305 µM, OCI-P5x cells, without rucaparib), 112% (inactive); in assay [12] (at 0.00122 µM, OCI-C5x cells, with rucaparib 10 µM, 100% = cells with rucaparib alone), 116% (inactive); in [12] (at 0.00122 µM, OCI-C5x cells, without rucaparib), 130% (inactive). Also, the viability in assay [12] (at 0.00122 µM, OCI-P5x cells, with rucaparib 20 µM, 100% = cells with rucaparib alone) was 117% (inactive); in assay [12] (at 0.00122 µM, OCI-P5x cells, without rucaparib) it was 110% (inactive); in assay [12] (at 0.00488 µM, OCI-C5x cells, with rucaparib 10 µM, 100% = cells with rucaparib alone), 128% (inactive); in assay [12] (at 0.00488 µM, OCI-C5x cells, without rucaparib), 128% (inactive); in assay [12] (at 0.00488 µM, OCI-P5x cells, with rucaparib 20 µM, 100% = cells with rucaparib alone) it was 111% (inactive); in [12] (at 0.00488 µM, OCI-P5x cells, without rucaparib), 115% (inactive). Also, the viability in assay [12] (at 0.0195 µM, OCI-C5x cells, with rucaparib 10 µM, 100% = cells with rucaparib alone) was 108% (inactive); in [12] (at 0.0195 µM, OCI-C5x cells, without rucaparib), 126% (inactive); in [12] (at 0.0195 µM, OCI-P5x cells, with rucaparib 20 µM, 100% = cells with rucaparib alone) it was 118% (inactive); in assay [12] (at 0.0195 µM, OCI-P5x cells, without rucaparib) it was 115% (inactive); in [12] (at 0.0781 µM, OCI-C5x cells, with rucaparib 10 µM, 100% = cells with rucaparib alone), 112% (inactive); in assay [12] (at 0.0781 µM, OCI-C5x cells, without rucaparib), 128% (inactive). Further, the viability in assay [12] (at 0.0781 µM, OCI-P5x cells, with rucaparib 20 µM, 100% = cells with rucaparib alone) is 115% (inactive); in [12] (at 0.0781 µM, OCI-P5x cells, without rucaparib) it was 116% (inactive); in [12] (at 0.313 µM, OCI-C5x cells, with rucaparib 10 µM, 100% = cells with rucaparib alone), 125% (inactive); in assay [12] (at 0.313 µM, OCI-C5x cells, without rucaparib), 131% (inactive); in assay [12] (at 0.313 µM, OCI-P5x cells, with rucaparib 20 µM, 100% = cells with rucaparib alone) it was 113% (inactive); in assay [12] (at 0.313 µM, OCI-P5x cells, without rucaparib) it was 114% (inactive). For the same compound, the viability is 114% (inactive) in assay [12] (at 1.25 µM, OCI-C5x cells, with rucaparib 10 µM, 100% = cells with rucaparib alone); 122% (inactive) in [12] (at 1.25 µM, OCI-C5x cells, without rucaparib); 114% (inactive) in assay [12] (at 1.25 µM, OCI-P5x cells, with rucaparib 20 µM, 100% = cells with rucaparib alone); 106% (inactive) in [12] (at 1.25 µM, OCI-P5x cells, without rucaparib); 125% (inactive) in assay [12] (at 5 µM, OCI-C5x cells, with rucaparib 10 µM, 100% = cells with rucaparib alone); 118% (inactive) in assay [12] (at 5 µM, OCI-C5x cells, without rucaparib). Also, the viability in [12] (at 5 µM, OCI-P5x cells, with rucaparib 20 µM, 100% = cells with rucaparib alone) is 114% (inactive); in assay [12] (at 5 µM, OCI-P5x cells, without rucaparib) it was 113% (inactive).

Regarding `CCOC(=O)N1c2ccc(C(F)(F)F)cc2[C@@H](N(Cc2cc(C(F)(F)F)cc(C(F)(F)F)c2)C(=O)OC)C[C@H]1CC`, the call in assay [1], in assay [8], in assay [3], in assay [7] and in [9] was inactive.

Take `N#Cc1ccc(NC(=O)Nc2ccccc2Br)c2n[nH]nc12`: the compound was classed as inactive in assay [1]. Also, in [6], the call was inactive. For the same compound, in assay [11], the SSMD was -0.0129, the cell count was 7440 and the plate-normalised HSF1 focus index is 1 (inactive).

The term AC50 denotes the midpoint of the concentration-response curve, whichever way the signal moves. As usually defined, the viability is a read-out of living cells in per cent, often relative to untreated cells.
